Assay results reported in ChEMBL document CHEMBL3988442, “University of Dundee, Small-Polar-MMV Screening Library” (2021).
About 13,000 (27%) of roughly 48,000 compounds showed an effect of 50% or more. The list shows a part of the results.

System: Wolbachia pipientis
Assay: Anti-Wolbachia Cell-Based Screen
Assay type: functional
Set-up: scale not given: in the data most compounds retested in dose-response had high values
Details: 5 µM

SMILES	Percent Effect
COc1c(C)cnc(CN2CCC(N(C)C(C)C(N)=O)CC2)c1C (stereo unspecified)	-8.935%
Cc1ccsc1C(=O)N1CCc2ncc(CN3CCCC3)n2CC1.O=C(O)C(F)(F)F	-31.81%
O=C(O)C(F)(F)F.c1cnc(N2CCO[C@H]3[C@H](OCC4CCOCC4)CC[C@@H]32)nc1	109.2%
CCC1=NN2C(=N)/C(=C/c3cccc(Cl)c3)C(=O)N=C2S1	3.278%
Cc1cc2ccccc2n1CCC(=O)NCc1ncc[nH]1	-13.5%
CSCC(C)N(C)C(=O)c1nn(-c2ccc(F)cc2C)cc1O (stereo unspecified)	188.7%
CC(C)(C)C(=O)N1CCC2(CC1)CC(Oc1ccccc1)CO2 (stereo unspecified)	-1.342%
O=C(CC1CC1)NC[C@]12COC[C@H]1CN(c1ncccn1)C2.O=C(O)C(F)(F)F	-5.322%
CN(Cc1cccnc1)C[C@@H]1OC[C@H]2CN(C(=O)C3CC3)CC[C@H]21.O=C(O)C(F)(F)F.O=C(O)C(F)(F)F	-11.76%
Cn1cccc1C(=O)N1CCCN(CCCc2ccccc2)CC1	5.768%
CC1CN(C(=O)c2ccc(C(N)=O)cc2)c2ccc(F)cc2O1 (stereo unspecified)	-13.6%
CC(Oc1ccc(C(=O)NCCNS(C)(=O)=O)cn1)c1ccccc1 (stereo unspecified)	12.3%
CC(C)N(CC(=O)Nc1cccc(C(=O)N(C)C)c1)C1CC1	5.845%
COCCn1ccc2cc(NC(=O)N(C)C(C)CSC)ccc21 (stereo unspecified)	13.09%
O=C(c1cc2c(s1)CCN2C(=O)C1CC1)N1CCCC1	-2.581%
CCN(CCn1cccn1)Cc1nc(-c2ccoc2)oc1C	-32.03%
CCCc1nccn1-c1ccc(C(O)CN2CCOCC2)cc1 (stereo unspecified)	-2.856%
Cc1cccc(OC2CCN(c3nccnc3C#N)CC2)n1	4.563%
Cc1nc2cc(C(=O)N3CCCC(n4cncn4)C3)ccc2n1C (stereo unspecified)	-4.268%
O=S(=O)(NC1CCC2(CC1)OCCO2)c1ccccc1Br	-6.742%
COc1ccc(CNC2CCN(c3ccccc3)C2)c(OC)c1OC (stereo unspecified)	-16.13%
c1ccc(OCc2noc(CN3CCC(N4CCSCC4)CC3)n2)cc1	-5.795%

SMILES	Percent Effect
CN(c1ncc(S(N)(=O)=O)s1)C1CCC1	11.92%
CCn1cc2c(n1)CN(S(=O)(=O)c1ccc(C)cc1)CC2COC (stereo unspecified)	-1.212%
COCCN(Cc1ccoc1)C(=O)c1cccnc1SC	9.468%
CN(C)C(=O)NCc1cc2n(n1)CCN(C[C@H]1[C@@H]3CNC[C@@H]31)C2	-18.92%
Cc1cc(C)nc(N2CC[C@@]3(O)CCN(S(=O)(=O)N(C)C)C[C@H]3C2)n1	-0.4533%
CN(C)c1cc(C2CCCN(C(=O)c3ccc(=O)[nH]n3)C2)ccn1 (stereo unspecified)	139.8%
CN1CC(C(=O)NCc2ccc(Br)cc2F)CC1=O (stereo unspecified)	97.3%
Cc1ccc(CN(C)C(=O)c2cccc(NC(N)=O)c2)o1	-0.4854%
Cc1c(-c2c(-c3ccccc3)ncn2[C@H](CO)C(=O)O)cnn1C	-0.2965%
Cc1cnc(C(=O)N2CCC(C(=O)c3cc(F)ccc3F)CC2)cn1	134%
Cc1ccc(CNC(c2ccccc2)c2nccn2C)cc1C (stereo unspecified)	-2.774%
O=C(c1cccc(Cl)c1)N1CC[C@@H](N2CCC(O)CC2)[C@H](O)C1	-1.425%
CC1(C)OCC2(CO1)CN(C(=O)c1cccc3ccccc13)C2	-8.289%
CCOc1ccc(CCCC(=O)N2CCC(c3nnn[nH]3)CC2)cc1C	92.44%
OCC1N(Cc2ccc(F)cc2)[C@H]2CC[C@]1(O)CC2 (stereo partly specified)	104.7%
O=C(c1ccc(-n2ccnc2)nc1)N1CCCC(n2cccn2)C1 (stereo unspecified)	-14.33%
COc1ccc(-c2nonc2N)cc1	116.2%
Cc1ccc2c(n1)N(CCN(C)C)CCN(C(=O)N1CCOCC1)C2	-2.22%
OCc1ccncc1NCc1cnc(-c2ccccn2)s1	-4.749%
CN1CCOC(CNCc2ccc(OCc3ccccn3)cc2)C1 (stereo unspecified)	111%
COc1ncccc1-c1cc(C(=O)NC2CC2)ccn1	1.183%
CCOc1ccc(CC(=O)N(CCC(=O)OC)CC2CCCO2)cc1 (stereo unspecified)	5.007%

SMILES	Percent Effect
CCC(C)NS(=O)(=O)c1ccc(/C=C\c2onc(C)c2NC(C)=O)cc1 (stereo unspecified)	102.8%
Cc1ccc2nc(CN3CCCCC3CCn3cccn3)cn2c1 (stereo unspecified)	89.18%
CNC(=O)c1cccc(CC2COCCN(Cc3ccc(C)o3)C2)n1 (stereo unspecified)	193.8%
Cc1oncc1NS(=O)(=O)c1c[nH]c2ncccc12	-22.29%
CN1CC(c2cc(O)nc(NCc3ccccc3Cl)n2)CC1=O (stereo unspecified)	83.2%
O=C1OCCN1Cc1ccc(C(F)(F)F)cc1F	-29.22%
COC(C)c1cccc(NC(=O)N(CCC#N)Cc2ccccn2)c1 (stereo unspecified)	1.571%
Cc1nn(CC(=O)N2CCN(Cc3cnn(C)c3C)CC2)cc1Br	123%
O=C(NCCn1ccc(-c2ccccn2)n1)C1CCC1	100.8%
C[C@@H]1CN(c2cccnn2)CC[C@@]1(O)C1CCOCC1	104.1%
Cc1cccc(C(=O)N2CCCC(c3nccn3Cc3cscn3)C2)n1 (stereo unspecified)	13.18%
N#Cc1ccc(CNC2CCN(CCc3ccncc3)CC2)cc1	-19.98%
Cc1nn(C)c2nc(N(CCN(C)C)C3CCCC3)sc12	-1.05%
CC(C)c1cc(=O)[nH]c(-c2ccccc2CN2CCC(C)(C)C2)n1	32.6%
COCCOc1ccccc1C(=O)Nc1c(C)cnn1CC1CC1	0.1744%
CS(=O)(=O)N1CCCCCC1C1CCN(c2ncccc2C#N)CC1 (stereo unspecified)	-0.7273%
CC(C)(C)c1nccc(N2CCC(OCCN3CCCCC3)C2)n1 (stereo unspecified)	4.599%
CN1CC[C@H]2CN(C(=O)c3ccc4sc5c(c4c3)CCNC5=O)C[C@H]21	3.711%
CC(C)c1nnc2n1CCN(C(=O)c1ccnc(N(C)C)c1)C2	-1.642%
O=C(Nc1ccccc1OCC(F)F)N[C@@H]1C=C[C@H](CO)C1	-12.74%
CNC(=O)CN1CCC(NC(=O)N(C)Cc2cc(C)on2)CC1	7.433%
Cc1c(F)cc(C(=O)O)cc1S(=O)(=O)Nc1cccc(C(F)F)c1	-21.42%

SMILES	Percent Effect
O=C1N(Cc2cccc(F)c2)CCC12CCCN(c1ncc(F)cn1)C2 (stereo unspecified)	102%
Cc1cc(-c2cnn(CCNC(=O)c3cnn(C)c3)c2C2CC2)on1	133.8%
Oc1ccc([C@H]2Oc3cc(O)cc(O)c3C[C@@H]2O)cc1	2.317%
Cc1cc(C)cc(CN2C[C@@H]3OCCN(S(=O)(=O)N(C)C)[C@@H]3C2)c1	-1.729%
O=C1C[C@@H]2CCN(Cc3ccccc3)C[C@@H]2CCN1c1ccccc1	1.893%
CCC1=NOC(CNCc2cnc(-c3ccccc3C)s2)C1 (stereo unspecified)	-1.087%
Cc1cc2n(n1)CC(CNC1CCN(c3ccccn3)CC1)CN2 (stereo unspecified)	4.836%
CC(C)(C)OC(=O)N1CCCN1C(=O)c1cccc(F)c1F	-1.297%
CCOCC(O)CN1CCN(C(=O)c2ccc(N(C)C)nc2)CC1 (stereo unspecified)	-21.06%
COCC(=O)N1C[C@H](N(C)Cc2cncnc2)[C@H]2OCCC[C@H]21	102.5%
CC(C)CN1C(=O)COC[C@@H]1[C@H](O)c1ccc(NC(=O)C2CC2)cc1	-2.654%
Cc1nc(C(=O)N2CCN(C(=O)C3CCC3)[C@@H]3CS(=O)(=O)C[C@@H]32)cs1	7.717%
Cc1cc(C)nc(N(C)CCn2ccnc2C)n1	70.85%
Cc1nnc(-c2cccc(N3CCC(NC(C)CC(C)C)CC3)c2)s1 (stereo unspecified)	13.1%
CC(=O)N1CCC[C@H]1C(=O)NCCOc1cccc(Cl)c1	1.208%
CCCS(=O)(=O)N1CCOC2(CCCN(c3ccc(C)nn3)C2)C1 (stereo unspecified)	6.152%
CC(C)(C)C(=O)NCCC(=O)NCCc1ccn(-c2ccccc2)n1	101.3%
CC(=O)N1CCN(Cc2c(C)sc3ccccc23)CC(O)C1 (stereo unspecified)	-5.1%
Cc1cc(N(C)Cc2ccsc2)n2nc(C)c(C)c2n1	-6.917%
CC(C)COC(C)C(=O)NCc1ccccc1Cn1ccnc1 (stereo unspecified)	-1.115%
COC(CNC(=O)c1ccoc1)c1cccc(Cl)c1 (stereo unspecified)	-9.296%
Cc1ccc(N2N=C(C(N)=O)S(=O)(=O)c3cccnc32)cc1	70.93%

SMILES	Percent Effect
Cc1ncoc1C(=O)N1C[C@@H]2CN(CC3CC3)CCO[C@@H]2C1	-7.815%
CNc1ncc(CN(C)C(=O)c2ccccc2C2CCNC2)cn1 (stereo unspecified)	-12.29%
N#Cc1ccccc1CN1CCC(c2nccn2CC2CCC2)CC1	43.99%
Cc1ccc(CNC(=O)N2CCOCC2C2CC2)cc1F (stereo unspecified)	-8.546%
Cc1nc(-c2cccc(C#N)c2)nn1CC1(O)CCCCC1	-14.51%
O=C(Nc1ccccc1CCO)c1cccc(CN2CC[C@H](O)C2)c1	-8.564%
O=C(CN1CCOC(Cn2cccn2)C1)Nc1nccs1 (stereo unspecified)	-0.2623%
CCc1nc2c(c(N(C)Cc3nncn3CCOC)n1)CCNCC2	0.734%
Cc1nn(CC(C)C)c(N(C)C)c1CNCCS(C)(=O)=O	-9.669%
Cc1cc(N2CCC(Cc3ncccn3)C2)ncn1 (stereo unspecified)	90.07%
CN(CCCc1nccn1C)C(=O)C1CCN(C(=O)C2CC2)CC1	15.41%
COCCN(C)C[C@@H]1CN(C(=O)c2ccc(O)c(C)c2)C[C@@H]1CO	126%
O=C(CNc1ccc(OCC2CCOCC2)cc1)NCc1ccco1	93.4%
CCn1c(C)nnc1CN(C)C1CCN(CCOc2ccccc2)C1 (stereo unspecified)	149.5%
OCCN1CCN(CC(O)c2cc(Cl)ccc2Cl)CC1 (stereo unspecified)	-2.66%
Cc1nccc(N2CCCC(C)(c3[nH]ncc3C(N)=O)C2)n1 (stereo unspecified)	108.3%
CC(C)c1nc(C2CCCN(c3nccc(C(F)(F)F)n3)C2)no1 (stereo unspecified)	4.176%
COC1CN(C(=O)CC2CCCC2)CCC(=O)N(C)c2ccccc21 (stereo unspecified)	101.3%
